Hits are enriched below; roughly 0.43% of the tested compounds scored in any of these assays.
HDAC3 inh – inhibitors of human histone deacetylase 3; AID 2718; O15379; 0.15% of 320,000 active; recombinant HDAC3, fluorogenic peptide/trypsin coupled, fluorescence; inhibition, % at 8.3 µM; in the data active means inhibition above about 26%, passing the limit was not always enough
Target sequence (O15379 whole entry, looked up): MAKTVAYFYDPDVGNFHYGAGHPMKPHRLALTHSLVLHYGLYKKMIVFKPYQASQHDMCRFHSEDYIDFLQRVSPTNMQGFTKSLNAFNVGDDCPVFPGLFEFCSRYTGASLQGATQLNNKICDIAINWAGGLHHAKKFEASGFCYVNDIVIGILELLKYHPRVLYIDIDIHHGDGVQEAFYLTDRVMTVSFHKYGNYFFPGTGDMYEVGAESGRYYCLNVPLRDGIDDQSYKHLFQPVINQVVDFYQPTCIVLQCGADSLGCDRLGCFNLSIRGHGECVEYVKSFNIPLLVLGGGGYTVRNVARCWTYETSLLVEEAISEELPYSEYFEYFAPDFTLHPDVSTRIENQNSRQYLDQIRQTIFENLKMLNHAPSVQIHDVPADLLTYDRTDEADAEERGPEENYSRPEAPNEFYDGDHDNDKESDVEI
PKA-R2B activ – PKA-R2B complex activation | 0.079% of 340,000 active | P22694+P31323 | PKA-R2B holoenzyme dissociation, Cy5-IP20 fluorescence polarization; R2B truncated from residue 108, S112A mutant; 0% DMSO only, 100% 113 µM cGMP | activation, % at 11.4 µM | AID 504700;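 active means activation above a cutoff set at the mean over all compounds plus 3 SD, cut at about 18% in these data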;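 further: higher means more holoenzyme dissociation and a rise in polarization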
Rtt109 HAT inh – blocks Candida albicans Rtt109/Vps75 acetyltransferase activity. AID 540336. inhibition, % at 34.9 µM. Q5AAJ8. purified Rtt109/Vps75, ThioGlo CoA-SH fluorescence, 4 h. 0.16% of 330,000 active;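 active means inhibition of at least 50% in every replicate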
PKA-R1A activ – PKA-R1A complex activation; P00514+P68181; AID 504707; PKA-R1A dissociation, Cy5-IP20 fluorescence polarization; scaled: DMSO 0%, 113 µM cGMP 100%; 0.083% of 340,000 active; activation, % at 11.4 µM;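 active means percent activation above the mean of all tested compounds plus 3 SD, cut at about 19% in these data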;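 further: higher means more PKAc released from R1A so a rise in polarization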
R2B FP artifact – counter-screen for PKA-R2B activators: fluorescence polarization artifacts; shares compounds with PKA-R2B activ; FP artifact counterscreen; activation, % at 11.4 µM; 6% of 270 active; AID 504796; in the data active means activation above about 20%;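 further: Cy5 labelled IP20 peptide probe with compound but no PKA protein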
PKA-R2B confirm – confirmation of human PKA-R2B complex activators; shares compounds with PKA-R2B activ; fluorescence polarization, activation; activation, % at 11.4 µM; 9% of 270 active; AID 504797; in the data active means activation above about 19%
The depositor's hits bear a star; ? = inconclusive; . = no result given.

SMILES | HDAC3 inh | PKA-R2B activ | Rtt109 HAT inh | PKA-R1A activ | R2B FP artifact | PKA-R2B confirm
Cc1ccc(S(=O)(=O)N2CCN(S(=O)(=O)c3ccccc3Br)CC2)cc1 | . | -4 | 3 | -10 | . | .
CCn1c(=O)c(C(=O)NNS(=O)(=O)c2ccc(Cl)cc2)c(O)c2ccccc21 | -2 | 18* | -2 | -2 | -3 | -2
Cc1cc(C)n2[nH]c(=O)c(N=Nc3ccc(S(N)(=O)=O)cc3)c2n1 | 12 | -5 | 22 | -14 | . | .
CCS(=O)(=O)C1=NN2C(=N)/C(=C\c3ccc(OC(=O)c4ccco4)c(Br)c3)C(=O)N=C2S1 | 39* | . | . | . | . | .
CCN1CCN(CCOc2cccc(Oc3ccccc3)c2)CC1 | 0 | 1 | 2 | -13 | . | .
COc1cc(C2NC(=O)C(C#N)=C(S)N2c2ccc(C)cc2)ccc1OC(C)C (stereo not drawn) | 9 | -9 | ? | 3 | . | .
Cc1nn(-c2nc3ccccc3n2Cc2ccccc2)c2c1C(=O)CC(C)(C)C2 | 5 | 5 | 7 | 2 | . | .
COC(=O)CN1C(=S)N(C)C(=O)C1CC(=O)Nc1ccccc1 (stereo not drawn) | 0 | 21* | 9 | -13 | -1 | -1
O=c1oc(-c2ccccc2Br)nc2ccccc12 | 44* | 10 | -14 | -1 | . | .
CCOC(=O)C1=C(c2ccccc2)NC(SCC(=O)Nc2ccccc2C)=C(C#N)C1c1ccco1 (stereo not drawn) | 2 | 19* | -1 | 2 | 4 | 1
CCOc1c(Br)cc(/C=C(\C#N)C(=O)NC2CC2)cc1OC | -1 | 19* | -2 | 1 | 4 | 2
CC[N+](C)(C)CC/C=C1/c2ccccc2Sc2ccc(Cl)cc21 | -3 | . | . | . | . | .
COc1ccc(C(CC(=O)c2ccc3c(c2)OCO3)C(=O)O)cc1OC (stereo not drawn) | . | 7 | . | 1 | . | .
CC(C)CCOc1ccc(C(=O)O)cc1 | 2 | -5 | 22 | -2 | . | .
CN(C)S(=O)(=O)c1ccc(S(=O)(=O)NCc2cccs2)cc1 | -2 | 25* | -1 | -2 | 0 | -1
O=C(NCC1CCCO1)c1cccc(S(=O)(=O)N2CCCCC2)c1 (stereo not drawn) | . | 6 | -4 | -15 | . | .
CCOC(=O)C1(Cc2ccccc2C)CCCN(C(=O)c2ccoc2)C1 (stereo not drawn) | -4 | -2 | 4 | -2 | . | .
Cc1ccc(Cn2c(CN3CC(C)OC(C)C3)nc3c2c(=O)n(C)c(=O)n3C)cc1 (stereo not drawn) | 0 | 19* | 12 | -6 | 3 | 1
COc1ccc(-c2cc(C(=O)Nc3ccc(S(=O)(=O)Nc4onc(C)c4C)cc3)c3ccccc3n2)cc1 | ? | 1 | 16 | 11 | . | .
CC1CN(C(=O)CCC(=O)N2CCN(c3cccc(C(F)(F)F)c3)CC2)c2ccccc2O1 (stereo not drawn) | 1 | -18 | ? | -8 | . | .
COc1ccc2[nH]c(=O)c(CN(C(=O)c3cccnc3)c3ccccc3)cc2c1 | -8 | 4 | 5 | -1 | . | .
O=C(O)c1cccc(NC2=C(Cl)C(=O)c3ccccc3C2=O)c1 | . | 22* | 16 | 9 | 1 | 0
NS(=O)(=O)c1ccc(CCNC(=O)c2ccc(Cl)c(S(=O)(=O)N3CCCCC3)c2)cc1 | -1 | 18* | -2 | 0 | 4 | 6
CC(=O)c1ccc(OC(=O)c2ccc(Br)o2)cc1 | 67* | -6 | 6 | -15 | . | .
Cc1[nH]n(-c2ccccc2)c(=S)c1C=Nc1cccc([N+](=O)[O-])c1 | 55* | -6 | 18 | -6 | . | .
SMILES | HDAC3 inh | PKA-R2B activ | Rtt109 HAT inh | PKA-R1A activ | R2B FP artifact | PKA-R2B confirm
CCC1NC(=O)c2cc(S(N)(=O)=O)c(Cl)cc2N1 (stereo not drawn) | -4 | 21* | -12 | 10 | 4 | 2
COc1ccc(NC(=O)CCNC(=O)Cn2cnc3ccccc3c2=O)cc1OC | -2 | 21* | -16 | -2 | 2 | -3
CC(=O)Nc1cccc(/C(C)=N/Nc2ccc(S(=O)(=O)Nc3ccccc3C(=O)O)cc2[N+](=O)[O-])c1 | . | -3 | 35 | 1 | . | .
O=C(NC1CCN(S(=O)(=O)c2cccc(Cl)c2)CC1)C1CCCCC1 | 10 | -10 | -6 | 3 | . | .
COc1ccc(N2CC(C(=O)N(CC(C)C)c3c(N)n(Cc4ccccc4)c(=O)[nH]c3=O)CC2=O)c(OC)c1 (stereo not drawn) | 5 | 9 | -5 | -7 | . | .
Cn1cnc(S(=O)(=O)Nc2cc(C(F)(F)F)ccc2N2CCOCC2)c1 | -1 | 20* | 0 | -4 | 1 | -1
Cc1cc(C)c(S(=O)(=O)NCC(=O)O)cc1C | -3 | 20* | 13 | 4 | 5 | 4
COc1ccccc1N(C)S(=O)(=O)c1ccc(C)c(C(=O)Nc2nccs2)c1 | 8 | 6 | . | 2 | . | .
COc1cc(N=c2ssnc2Cl)cc(OC)c1OC | 36* | -14 | 12 | -9 | . | .
O=C(NCc1ccccc1)C1=C[C@H](c2ccc3c(c2)OCO3)C[C@H](OCc2ccc(CO)cc2)O1 | -4 | -7 | 7 | -4 | . | .
CC(C)(C)Cc1c(-c2ccc(F)cc2)nc2ccc(Br)cn12 | . | -9 | . | 1 | . | .
O=C(N/N=C/c1ccc(OC(F)F)cc1OC(F)F)NC1CCCCC1 | 29* | -4 | -5 | -22 | . | .
CCc1nc2ccccc2c(C(=O)OCC(=O)NCCCN2CCCC2=O)c1C | -5 | 19* | -9 | 7 | 0 | -3
CN(C)S(=O)(=O)c1cccc(-c2cn3ccccc3n2)c1 | -4 | 19* | 4 | 4 | 5 | 4
O=C(CSc1nc(Cc2ccccc2)nc2ccccc12)c1ccc2c(c1)OCCO2 | 6 | -3 | -4 | -17 | . | .
CCc1nc(SCC(=O)c2ccc3c(c2)OCCO3)c2ccccc2n1 | 34* | -2 | 7 | -9 | . | .
CC(C)c1ccccc1NC(=O)CSc1n[nH]c(=O)n1C1CC1 | -1 | 8 | -5 | -10 | . | .
Cc1ccc(N2C(=O)C3ON(c4ccccc4)C(c4ccncc4)C3C2=O)cc1 (stereo not drawn) | 10 | 20* | -3 | 3 | 2 | 3
CC1(C)CC(C(CC(=O)N2CCCC2)Cc2ccccc2)CCO1 (stereo not drawn) | -2 | 4 | 1 | -4 | . | .
O=C(c1nnsc1S(=O)c1ccc(Cl)cc1)N1CCOCC1 (stereo not drawn) | . | 0 | 136* | -8 | . | .
Nc1nc(-c2ccco2)nn1C(=O)c1ccc(F)cc1 | . | 4 | 5 | -2 | . | .
CCOc1c(CNCCNC(=O)c2nonc2N)cccc1OC | 7 | 19* | 0 | 4 | 2 | 6
O=S(=O)(Nc1ccc(O)c(Sc2nc3ccccc3s2)c1)c1cccc2ccccc12 | 12 | -10 | 58* | 5 | . | .
O=c1c2ccccc2sn1-c1cc(S(=O)(=O)N2CCOCC2)ccc1N1CCCC1 | 27* | -4 | 7 | 2 | . | .
O=C(CC1Sc2ncnn2C1=O)Nc1ccc(Cl)cc1 (stereo not drawn) | -4 | . | . | . | . | .
